In the antibiotic and cytotoxicity screens of Wong et al. (2023):
Out of some 39,000 compounds screened, about 3,300 (8.5%) were called active. The list comes from a sample in which actives are over-represented; it also holds similar structures and randomly drawn compounds.

These compounds were tested on HepG2 (assay: cytotoxicity call (relative viability < 0.9)). Details: 10 µM.
With `Cc1ccc(S(=O)(=O)Nc2ccc3c(c2)C(=O)N([C@H](C)CO)C[C@H](C)[C@H](CN(C)Cc2ccc(Cl)c(Cl)c2)O3)cc1` the cytotoxicity call was “active”.
In the case of `C[C@@H]1CN([C@@H](C)CO)C(=O)Cc2cc(NC(=O)Nc3cccc4ccccc34)ccc2O[C@H]1CN(C)S(=O)(=O)c1cccs1`, the cytotoxicity call is reported as “inactive”.
`C[C@@H]1CCCCO[C@@H](CN(C)C(=O)NC2CCCCC2)[C@H](C)CN([C@H](C)CO)C(=O)c2cc(NS(=O)(=O)c3ccc(Cl)cc3)ccc2O1` was tested, and the cytotoxicity call was “inactive”.
For `C[C@H](CO)N1C[C@H](C)[C@@H](CN(C)C(=O)Nc2cccc3ccccc23)OCCCC[C@H](C)Oc2ccc(NC(=O)c3ccncc3)cc2C1=O`, the cytotoxicity call was “inactive”.
With `C[C@@H]1CN([C@H](C)CO)C(=O)Cc2cc(NC(=O)Nc3ccc(C(F)(F)F)cc3)ccc2O[C@@H]1CN(C)C(=O)Nc1ccc2c(c1)OCO2` the cytotoxicity call was “active”.
`COc1ccc(S(=O)(=O)Nc2ccc3c(c2)C(=O)N([C@@H](C)CO)C[C@@H](C)[C@H](CN(C)S(=O)(=O)c2cn(C)cn2)OCCCC[C@@H](C)O3)cc1` was tested, and the cytotoxicity call was “inactive”.
`O=C(OC1Cc2c(O)cc(O)cc2OC1c1cc(O)c(O)c(O)c1)c1cc(O)c(O)c(O)c1` (centres undefined) was tested, and the cytotoxicity call was “inactive”.
`Cc1noc(C)c1S(=O)(=O)Nc1ccc2c(c1)CC(=O)N([C@@H](C)CO)C[C@@H](C)[C@H](CN(C)S(=O)(=O)c1cccs1)O2` was tested, and the cytotoxicity call was “inactive”.
In the case of `C[C@H](CO)N1C[C@H](C)[C@@H](CN(C)Cc2ccc3c(c2)OCO3)OCCCC[C@H](C)Oc2ccc(NC(=O)Nc3ccc(F)cc3)cc2C1=O`, the cytotoxicity call is reported as “active”.
`C[C@H](CO)N1C[C@H](C)[C@@H](CN(C)C(=O)Nc2ccc(C(F)(F)F)cc2)Oc2ccc(NC(=O)Nc3ccc(F)cc3)cc2CC1=O` was tested, and the cytotoxicity call was “active”.
With `CC(C)NC(=O)N(C)C[C@H]1Oc2c(NC(=O)Nc3ccc4c(c3)OCO4)cccc2C(=O)N([C@@H](C)CO)C[C@H]1C` the cytotoxicity call was “inactive”.
For `CC1NC(=O)C2CCCN2C(=O)C(CC(N)=O)NC(=O)C2CSSCC(N)C(=O)NC3CSSCC(NC1=O)C(=O)NC(C(C)O)C(=O)NCC(=O)NC(C(=O)NC(Cc1ccc(O)cc1)C(=O)O)CSSCC(NC(=O)C(Cc1ccc(O)cc1)NC(=O)C(CCC(=O)O)NC3=O)C(=O)N2` (centres undefined), the cytotoxicity call was “inactive”.
`O=C(O)CCC(=O)c1ccc(-c2ccccc2)cc1` was tested, and the cytotoxicity call was “inactive”.
With `COc1ccc2c3c(n(c2c1)C)[C@H](CO)N(C[C@]13CN(C1)C(=O)c1ccncc1)C(=O)C1CCCCC1` the cytotoxicity call was “inactive”.
With `C[C@@H]1CCCCO[C@@H](CN(C)C(=O)Nc2ccc3c(c2)OCO3)[C@H](C)CN([C@H](C)CO)C(=O)c2cc(NC(=O)C3CCCCC3)ccc2O1` the cytotoxicity call was “inactive”.
With `Cc1ccnc(-n2c(C)ccc2C)c1` the cytotoxicity call was “inactive”.
In the case of `C[C@H](CO)N1C[C@H](C)[C@H](CN(C)Cc2ccc(C(F)(F)F)cc2)OCCCC[C@H](C)Oc2ccc(NC(=O)Nc3ccccc3)cc2C1=O`, the cytotoxicity call is reported as “active”.
In the case of `COc1ccccc1C(=O)Nc1ccc2c(c1)C(=O)N(C)[C@@H]1CC[C@H](CC(=O)NCCc3ccncc3)O[C@@H]1CO2`, the cytotoxicity call is reported as “inactive”.
`C[C@H](CO)N1C[C@H](C)[C@@H](CN(C)S(=O)(=O)c2cccs2)OCCCC[C@H](C)Oc2ccc(NC(=O)Nc3ccc(F)cc3)cc2C1=O` was tested, and the cytotoxicity call was “inactive”.
With `C[C@H](CO)N1C[C@H](C)[C@@H](CN(C)Cc2ccc(C(F)(F)F)cc2)OCCCC[C@H](C)Oc2ccc(NC(=O)Nc3ccc4c(c3)OCO4)cc2C1=O` the cytotoxicity call was “inactive”.
In the case of `COc1ccc(C(=O)Nc2ccc3c(c2)C(=O)N(C)[C@@H]2CC[C@H](CC(=O)NCC4CC4)O[C@@H]2CO3)cc1`, the cytotoxicity call is reported as “active”.
In the case of `C[C@H]1CN([C@@H](C)CO)C(=O)Cc2cc(NC(=O)Cc3ccccc3)ccc2O[C@@H]1CN(C)Cc1ccc(Oc2ccccc2)cc1`, the cytotoxicity call is reported as “inactive”.
`C[C@@H]1CCCCO[C@@H](CN(C)C(=O)Nc2cccc3ccccc23)[C@@H](C)CN([C@H](C)CO)C(=O)c2cc(NC(=O)Nc3ccccc3)ccc2O1` was tested, and the cytotoxicity call was “inactive”.
For `C[C@H](CO)N1C[C@H](C)[C@H](CN(C)CC2CCCCC2)OCCCC[C@H](C)Oc2ccc(NC(=O)Nc3ccc(C(F)(F)F)cc3)cc2C1=O`, the cytotoxicity call was “active”.
In the case of `CC(C)NC(=O)N(C)C[C@@H]1Oc2ncc(-c3ccc(C(=O)N(C)C)cc3)cc2C(=O)N([C@H](C)CO)C[C@H]1C`, the cytotoxicity call is reported as “inactive”.
`C[C@H]1CCCCO[C@H](CN(C)S(=O)(=O)c2cn(C)cn2)[C@@H](C)CN([C@@H](C)CO)C(=O)c2cc(NC(=O)Nc3ccc(C(F)(F)F)cc3)ccc2O1` was tested, and the cytotoxicity call was “inactive”.
In the case of `C[C@H]1CN([C@@H](C)CO)C(=O)c2cc(NC(=O)Nc3cccc4ccccc34)ccc2O[C@H]1CN(C)S(=O)(=O)c1cccs1`, the cytotoxicity call is reported as “inactive”.
With `C[C@@H]1CN([C@H](C)CO)C(=O)c2cc(NC(=O)Cc3ccccc3)ccc2O[C@@H](C)CCCCO[C@H]1CN(C)C(=O)Nc1ccc(F)cc1` the cytotoxicity call was “inactive”.
In the case of `C[C@@H]1CCCCO[C@H](CN(C)CC2CC2)[C@H](C)CN([C@@H](C)CO)C(=O)c2cc(NC(=O)Cc3ccccc3)ccc2O1`, the cytotoxicity call is reported as “inactive”.
`C[C@@H]1CN([C@H](C)CO)C(=O)c2cc(NS(=O)(=O)c3cn(C)cn3)ccc2O[C@@H](C)CCCCO[C@@H]1CN(C)S(=O)(=O)c1ccc(F)cc1` was tested, and the cytotoxicity call was “inactive”.
In the case of `C[C@@H]1CN([C@@H](C)CO)C(=O)c2cc(C#CCN(C)C)cnc2O[C@@H]1CN(C)C(=O)Nc1ccccc1F`, the cytotoxicity call is reported as “inactive”.
With `C[C@H]1CN([C@@H](C)CO)C(=O)Cc2cc(NC(=O)c3ccncc3)ccc2O[C@H]1CN(C)Cc1ccc(-c2ccccc2)cc1` the cytotoxicity call was “active”.
For `Cc1ccccc1N1CCN(S(=O)(=O)C[C@]23CC[C@H](C[C@@H]2NC(=O)[C@@H](N)CCS(C)(=O)=O)C3(C)C)CC1`, the cytotoxicity call was “inactive”.
For `COc1cc2nc(N3CCN(C(=O)C4COc5ccccc5O4)CC3)nc(N)c2cc1OC.CS(=O)(=O)O` (centres undefined), the cytotoxicity call was “inactive”.
With `Cc1noc(C)c1S(=O)(=O)N(C)C[C@H]1OCc2cn(nn2)CCCC(=O)N([C@H](C)CO)C[C@@H]1C` the cytotoxicity call was “inactive”.
`CN1CCN(C(=O)C[C@H]2CC[C@@H]3[C@H](COC[C@H](O)CN3Cc3ccc4c(c3)OCO4)O2)CC1` was tested, and the cytotoxicity call was “inactive”.
For `C[C@@H]1CCCCO[C@@H](CN(C)C(=O)c2ccccc2)[C@@H](C)CN([C@H](C)CO)C(=O)c2cc(NC(=O)Nc3ccc(C(F)(F)F)cc3)ccc2O1`, the cytotoxicity call was “active”.
In the case of `COc1ccc2c3c(n(c2c1)C)[C@H](CO)N(C[C@]13CCN(CC1)S(=O)(=O)c1ccccc1)C(=O)c1cccnc1`, the cytotoxicity call is reported as “inactive”.
`C[C@@H]1CCCCO[C@H](CN(C)C(=O)c2ccccc2)[C@@H](C)CN([C@H](C)CO)C(=O)c2cc(NS(=O)(=O)c3ccc(F)cc3)ccc2O1` was tested, and the cytotoxicity call was “inactive”.
`NCCCCCCNC(=O)[C@H]1C[C@H]2C(=O)N[C@@H](Cc3ccccc3)C(=O)N2[C@H]1c1cccc(OCCO)c1` was tested, and the cytotoxicity call was “inactive”.
`CC1=NCCC2c3ccc(O)cc3NC12` (centres undefined) was tested, and the cytotoxicity call was “active”.
In the case of `C[C@H](CO)N1C[C@H](C)[C@@H](CN(C)C(=O)c2ccc3c(c2)OCO3)Oc2ncc(C3=CCCC3)cc2C1=O`, the cytotoxicity call is reported as “inactive”.
